# According to PubChem BioAssay (NCI):
# About 79,000 compounds went through this panel and 15% of them were active in at least one assay; those are over-represented in the sample as a whole. Values without a mark were called inactive. Calls of active or inactive are those of the source. Rule as the data show it: active = growth inhibition above about 70%; inactive = the rest.
# Columns and labels:
# [1] = NCI Yeast Anticancer Drug Screen. Data for the rad52 strain (AID 147);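 also: 0% = growth of vehicle-treated control cultures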; conditions: S. cerevisiae rad52 mutant growth inhibition, active compounds read high
# Outline: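 Here a repair-compromised yeast strain receives each compound; its growth is then quantified and normalised to vehicle-only controls.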
# [2] = NCI Yeast Anticancer Drug Screen. Data for the wt1 strain (AID 149);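 also: 0% = growth of vehicle-treated wt1 cultures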; conditions: S. cerevisiae wt1 strain (SPY 50644) growth inhibition, active compounds read high
# Outline: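 Using yeast strain wt1, compound-induced growth inhibition was determined against vehicle-treated cultures.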
# [3] = NCI Yeast Anticancer Drug Screen. Data for the rad50EPP+ strain (AID 151);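 also: 0% = growth of vehicle-treated control cultures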; conditions: S. cerevisiae rad50 mutant strain, active compounds read high
# Outline: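 Read-out is yeast growth inhibition relative to vehicle; cells used were the rad50EPP+ strain.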
# [4] = NCI Yeast Anticancer Drug Screen. Data for the mgt1 strain (AID 153); conditions: S. cerevisiae mgt1 mutant growth inhibition, active compounds read high
# Outline: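 Measured: inhibition of mgt1 yeast growth by compound, normalized to vehicle-treated cultures.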
# [5] = NCI Yeast Anticancer Drug Screen. Data for the rad50 strain (AID 155);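 also: 0% = growth of vehicle-only cultures of the same strain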; conditions: S. cerevisiae rad50 strain growth inhibition, active compounds read high
# Outline: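 Relative growth inhibition (compound vs vehicle) was measured in yeast with a defined repair-gene alteration.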
# [6] = NCI Yeast Anticancer Drug Screen. Data for the mec2-1 strain (AID 157); conditions: S. cerevisiae mec2-1 strain, active compounds read high
# Outline: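 Using mec2-1 yeast: add compound, measure growth, express inhibition versus vehicle-treated cultures.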
# [7] = NCI Yeast Anticancer Drug Screen. Data for the rad14 strain (AID 159);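 also: 0% = growth of vehicle-treated control cultures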; conditions: S. cerevisiae rad14 strain growth inhibition, active compounds read high
# Outline: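 Screen for anticancer potential: a yeast strain altered in DNA damage repair is grown with compound, and reduced growth is quantified against vehicle controls.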
# [8] = NCI Yeast Anticancer Drug Screen. Data for the sgs1 mgt1 strain (AID 161);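 also: 0% = growth of cultures given vehicle only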; conditions: S. cerevisiae sgs1 mgt1 strain, active compounds read high
# Outline: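 This yeast growth screen uses a strain with defined DNA-repair lesions; compound-treated growth is compared with vehicle-treated growth.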
# [9] = NCI Yeast Anticancer Drug Screen. Data for the CLN2oe strain (AID 163);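 also: 0% = growth of vehicle-only control cultures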; conditions: S. cerevisiae CLN2oe strain, active compounds read high
# Outline: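 Whole-cell yeast growth assay. A strain engineered for altered cell-cycle control received compound, and inhibition relative to vehicle-treated cultures was recorded.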
# [10] = NCI Yeast Anticancer Drug Screen. Data for the cln2 rad14 strain (AID 165);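 also: 0% = growth equal to vehicle treated cultures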; conditions: S. cerevisiae cln2 rad14 strain, active compounds read high
# Outline: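 Yeast strain cln2 rad14, bearing defects in cell cycle control and DNA repair, serves as the test system; values reflect growth inhibition compared with vehicle.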
# [11] = NCI Yeast Anticancer Drug Screen. Data for the bub3 strain (AID 167); conditions: S. cerevisiae bub3 mutant strain, active compounds read high
# Outline: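 Screening used yeast with an engineered genetic alteration affecting cell cycle control. Compound-exposed cultures were compared with vehicle cultures, and reduced growth was taken as inhibition.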
# [12] = NCI Yeast Anticancer Drug Screen. Data for the wt2 strain (AID 169);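 also: 0% = growth of vehicle-treated yeast cultures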; conditions: S. cerevisiae wt2 strain growth inhibition, active compounds read high
# Outline: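 Treated yeast vs. vehicle-treated yeast: growth inhibition determined.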
# [13] = NCI Yeast Anticancer Drug Screen. Data for the mlh1 strain (AID 171);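 also: 0% = growth of vehicle-treated control cultures of the same strain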; conditions: S. cerevisiae mlh1 strain growth inhibition, active compounds read high
# Outline: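 A yeast strain with a defined genetic lesion serves as the test organism. Cultures receive compound or vehicle, and growth is measured.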
# [14] = NCI Yeast Anticancer Drug Screen. Data for the mlh1 rad18 strain (AID 175); conditions: S. cerevisiae mlh1 rad18 strain growth inhibition, active compounds read high
# Outline: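 Steps: expose repair-defective yeast to compound; measure growth; express inhibition against vehicle-treated controls.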
# [15] = NCI Yeast Anticancer Drug Screen. Data for the sgs1 strain (AID 173);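 also: 0% = growth of vehicle-only control cultures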; conditions: S. cerevisiae sgs1 mutant, active compounds read high
# Outline: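 A genetically defined yeast mutant is incubated with the test compound, and its growth is compared to that of the same strain given vehicle.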
# [16] = NCI Yeast Anticancer Drug Screen. Data for the rad18 strain (AID 177); conditions: S. cerevisiae rad18 mutant growth inhibition, active compounds read high
# Outline: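 Measured value is growth inhibition of a yeast strain bearing a DNA repair alteration, referenced to vehicle-treated cells.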
# [17] = at 5.0 µM (retest, dose inferred, filed as 0.5)
# [18] = at 50.0 µM (retest, dose inferred, filed as 5.0)
structure (smiles),measurement,setting,value
O=C(O)CCCC1CCCc2c1ccc1ccccc21 (stereo unspecified),growth inhibition,[1]; at 1.2 µM,-2%
same,growth inhibition,[1]; at 3.7 µM,1%
same,growth inhibition,[1]; at 11.0 µM,11%
same,growth inhibition,[1]; at 33.0 µM,74% (active)
same,growth inhibition,[1]; at 100.0 µM,99% (active)
same,growth inhibition,[2]; at 1.2 µM,-3%
same,growth inhibition,[2]; at 3.7 µM,2%
same,growth inhibition,[2]; at 11.0 µM,2%
same,growth inhibition,[2]; at 33.0 µM,38%
same,growth inhibition,[2]; at 100.0 µM,99% (active)
same,growth inhibition,[3]; at 1.2 µM,3%
same,growth inhibition,[3]; at 3.7 µM,8%
same,growth inhibition,[3]; at 11.0 µM,29%
same,growth inhibition,[3]; at 33.0 µM,59%
same,growth inhibition,[3]; at 100.0 µM,81% (active)
same,growth inhibition,[4]; at 1.2 µM,-4%
same,growth inhibition,[4]; at 3.7 µM,-3%
same,growth inhibition,[4]; at 11.0 µM,4%
same,growth inhibition,[4]; at 33.0 µM,59%
same,growth inhibition,[4]; at 100.0 µM,99% (active)
same,growth inhibition,[5]; at 1.2 µM,-2%
same,growth inhibition,[5]; at 3.7 µM,0%
same,growth inhibition,[5]; [17],6%
same,growth inhibition,[5]; at 11.0 µM,8%
same,growth inhibition,[5]; at 33.0 µM,58%
same,growth inhibition,[5]; [18],89% (active)
same,growth inhibition,[5]; at 50.0 µM,88% (active)
same,growth inhibition,[5]; at 100.0 µM,99% (active)
same,growth inhibition,[6]; at 1.2 µM,-2%
same,growth inhibition,[6]; at 3.7 µM,-4%
same,growth inhibition,[6]; [17],10%
same,growth inhibition,[6]; at 11.0 µM,4%
same,growth inhibition,[6]; at 33.0 µM,47%
same,growth inhibition,[6]; [18],95% (active)
same,growth inhibition,[6]; at 50.0 µM,83.6% (active)
same,growth inhibition,[6]; at 100.0 µM,99% (active)
same,growth inhibition,[7]; at 1.2 µM,3%
same,growth inhibition,[7]; at 3.7 µM,7%
same,growth inhibition,[7]; at 11.0 µM,13%
same,growth inhibition,[7]; at 33.0 µM,51%
same,growth inhibition,[7]; at 100.0 µM,99% (active)
same,growth inhibition,[8]; [17],13%
same,growth inhibition,[8]; [18],86% (active)
same,growth inhibition,[8]; at 50.0 µM,94.3% (active)
same,growth inhibition,[9]; at 1.2 µM,1%
same,growth inhibition,[9]; at 3.7 µM,-4%
same,growth inhibition,[9]; at 11.0 µM,13%
same,growth inhibition,[9]; at 33.0 µM,74% (active)
same,growth inhibition,[9]; at 100.0 µM,99% (active)
same,growth inhibition,[10]; [17],5%
same,growth inhibition,[10]; [18],96% (active)
same,growth inhibition,[10]; at 50.0 µM,90.2% (active)
same,growth inhibition,[11]; at 1.2 µM,-4%
same,growth inhibition,[11]; at 3.7 µM,-6%
same,growth inhibition,[11]; [17],2%
same,growth inhibition,[11]; at 11.0 µM,6%
same,growth inhibition,[11]; at 33.0 µM,61%
same,growth inhibition,[11]; [18],85% (active)
same,growth inhibition,[11]; at 50.0 µM,89% (active)
same,growth inhibition,[11]; at 100.0 µM,99% (active)
same,growth inhibition,[12]; at 1.2 µM,-1%
same,growth inhibition,[12]; at 3.7 µM,1%
same,growth inhibition,[12]; at 11.0 µM,7%
same,growth inhibition,[12]; at 33.0 µM,57%
same,growth inhibition,[12]; at 100.0 µM,99% (active)
same,growth inhibition,[13]; at 1.2 µM,-3%
same,growth inhibition,[13]; at 3.7 µM,-1%
same,growth inhibition,[13]; at 11.0 µM,4%
same,growth inhibition,[13]; at 33.0 µM,60%
same,growth inhibition,[13]; at 100.0 µM,99% (active)
same,growth inhibition,[14]; [17],4%
same,growth inhibition,[14]; [18],91% (active)
same,growth inhibition,[14]; at 50.0 µM,91.2% (active)
CSc1nnc(SC)nn1,growth inhibition,[1]; at 1.2 µM,1%
same,growth inhibition,[1]; at 3.7 µM,7%
same,growth inhibition,[1]; at 11.0 µM,0%
same,growth inhibition,[1]; at 33.0 µM,52%
same,growth inhibition,[1]; at 100.0 µM,98% (active)
same,growth inhibition,[2]; at 1.2 µM,-4%
same,growth inhibition,[2]; at 3.7 µM,-5%
same,growth inhibition,[2]; at 11.0 µM,-14%
same,growth inhibition,[2]; at 33.0 µM,22%
same,growth inhibition,[2]; at 100.0 µM,99% (active)
same,growth inhibition,[3]; at 1.2 µM,6%
same,growth inhibition,[3]; at 3.7 µM,4%
same,growth inhibition,[3]; at 11.0 µM,-2%
same,growth inhibition,[3]; at 33.0 µM,26%
same,growth inhibition,[3]; at 100.0 µM,98% (active)
same,growth inhibition,[4]; at 1.2 µM,8%
same,growth inhibition,[4]; at 3.7 µM,4%
same,growth inhibition,[4]; at 11.0 µM,13%
same,growth inhibition,[4]; at 33.0 µM,72% (active)
same,growth inhibition,[4]; at 100.0 µM,98% (active)
same,growth inhibition,[5]; at 1.2 µM,-13%
same,growth inhibition,[5]; at 3.7 µM,-3%
same,growth inhibition,[5]; [17],51%
same,growth inhibition,[5]; at 11.0 µM,-2%
same,growth inhibition,[5]; at 33.0 µM,45%
same,growth inhibition,[5]; [18],98% (active)
same,growth inhibition,[5]; at 50.0 µM,82.2% (active)
same,growth inhibition,[5]; at 100.0 µM,96% (active)
same,growth inhibition,[6]; at 1.2 µM,9%
same,growth inhibition,[6]; at 3.7 µM,1%
same,growth inhibition,[6]; [17],57%
same,growth inhibition,[6]; at 11.0 µM,16%
same,growth inhibition,[6]; at 33.0 µM,77% (active)
same,growth inhibition,[6]; [18],97% (active)
same,growth inhibition,[6]; at 50.0 µM,77.8% (active)
same,growth inhibition,[6]; at 100.0 µM,99% (active)
same,growth inhibition,[7]; at 1.2 µM,-10%
same,growth inhibition,[7]; at 3.7 µM,0%
same,growth inhibition,[7]; at 11.0 µM,34%
same,growth inhibition,[7]; at 33.0 µM,77% (active)
same,growth inhibition,[7]; at 100.0 µM,98% (active)
same,growth inhibition,[8]; [17],-10%
same,growth inhibition,[8]; [18],99% (active)
same,growth inhibition,[8]; at 50.0 µM,82.8% (active)
same,growth inhibition,[9]; at 1.2 µM,12%
same,growth inhibition,[9]; at 3.7 µM,-6%
same,growth inhibition,[9]; at 11.0 µM,15%
same,growth inhibition,[9]; at 33.0 µM,31%
same,growth inhibition,[9]; at 100.0 µM,98% (active)
same,growth inhibition,[10]; [17],57%
same,growth inhibition,[10]; [18],95% (active)
same,growth inhibition,[10]; at 50.0 µM,87.7% (active)
same,growth inhibition,[11]; at 1.2 µM,11%
same,growth inhibition,[11]; at 3.7 µM,27%
same,growth inhibition,[11]; [17],34%
same,growth inhibition,[11]; at 11.0 µM,65%
same,growth inhibition,[11]; at 33.0 µM,90% (active)
same,growth inhibition,[11]; [18],98% (active)
same,growth inhibition,[11]; at 50.0 µM,93.1% (active)
same,growth inhibition,[11]; at 100.0 µM,99% (active)
same,growth inhibition,[12]; at 1.2 µM,9%
same,growth inhibition,[12]; at 3.7 µM,5%
same,growth inhibition,[12]; at 11.0 µM,3%
same,growth inhibition,[12]; at 33.0 µM,38%
same,growth inhibition,[12]; at 100.0 µM,99% (active)
same,growth inhibition,[13]; at 1.2 µM,-2%
same,growth inhibition,[13]; at 3.7 µM,6%
same,growth inhibition,[13]; at 11.0 µM,15%
same,growth inhibition,[13]; at 33.0 µM,55%
same,growth inhibition,[13]; at 100.0 µM,99% (active)
same,growth inhibition,[15]; at 1.2 µM,-2%
same,growth inhibition,[15]; at 3.7 µM,3%
same,growth inhibition,[15]; at 11.0 µM,0%
same,growth inhibition,[15]; at 33.0 µM,44%
same,growth inhibition,[15]; at 100.0 µM,98% (active)
same,growth inhibition,[14]; [17],58%
same,growth inhibition,[14]; [18],99% (active)
same,growth inhibition,[14]; at 50.0 µM,70.8% (active)
same,growth inhibition,[16]; at 1.2 µM,-4%
same,growth inhibition,[16]; at 3.7 µM,11%
same,growth inhibition,[16]; at 11.0 µM,12%
same,growth inhibition,[16]; at 33.0 µM,67%
same,growth inhibition,[16]; at 100.0 µM,98% (active)
